Assay outcomes: PubChem, National Center for Advancing Translational Sciences (NCATS)
DRD3 antagonist = blocks the human D3 dopamine receptor. P35462. hit rate 2.5% among 360,000. max response, negative = inhibition, %. D3R cells, DiscoveRx beta-arrestin luminescence, antagonist mode; stronger effect = lower value; in the data active = max response below about -50%; inconclusive = no clear call, values can overlap the other calls; note: % is set by controls: 0 for no effect and ±100 for the full control effect
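Cells expressing the human receptor were seeded at 1500 cells/well, incubated overnight at 37 degrees C in 5% CO2, then exposed to library compounds with dopamine controls for 90 minutes at 37 degrees C before luminescent detection.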
IL-1B inflam inh = blocks inflammasome-driven IL-1 beta release | hit rate 4.7% among 360,000 | THP-1 LPS/ATP IL-1B secretion, AlphaLISA, 16 h; stronger effect = lower value | AID 743279 | activity change, % at 57.5 µM; in the data active = activity change below about -50%; inconclusive = mostly about -30% to -49%; note: % is set by controls: 0 for no effect and ±100 for the full control effect
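Secreted IL-1B measured by AlphaLISA bead assay after 16 h compound exposure of THP-1 cells; compounds (final up to 57.5 uM) added 1 h before LPS (250 ng/mL) and ATP (1.25 mM) stimulation; lower signal means less secretion.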
D3 ag = D3 dopamine receptor (human) agonism; P35462; AID 652048; hit rate 0.58% among 410,000; D3R DiscoveRx beta-arrestin cells, luminescence, 90 min; max activation, %; in the data active = max activation above about 30%; note: 0% is about no effect
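Agonist-mode cell screen: cells plated at 1500/well and incubated overnight at 37 °C, then exposed to library compounds for 90 min at 37 °C. Detection reagent was added for 30–60 min at room temperature, and luminescence was read.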
ClpP mod = qHTS Assay for Activators of ClpP; Potency, µM (doses to about 57.5 µM), for inactives: at the top dose activity change, negative = active; purified B. subtilis ClpP, FRET peptide cleavage, 20 min; AID 651965, 2013; hit rate 1.9% among 340,000; active = well fitted falling curve with a large enough effect; inconclusive = small, poorly fitted or top-dose-only effect; inactive = no such curve, though single readings can be large or run the other way; note: potency is the fitted concentration of half-maximal effect; the source files actives as falling curves though it sought activators and does not explain the sign; nearly all actives have a fitted effect of over 65% in size
Target sequence (P80244 whole entry, looked up): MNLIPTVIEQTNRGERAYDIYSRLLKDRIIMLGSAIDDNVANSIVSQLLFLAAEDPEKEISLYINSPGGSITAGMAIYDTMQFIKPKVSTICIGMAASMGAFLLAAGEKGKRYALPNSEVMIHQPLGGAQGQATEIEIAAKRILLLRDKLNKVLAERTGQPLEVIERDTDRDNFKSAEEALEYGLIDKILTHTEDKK
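FRET quenching reversal measured ClpP activation: 10 microg/mL B. subtilis ClpP at pH 8 with the FRET-FV decapeptide, read at 430 nm after 320 nm excitation. The 20-min minus 0-min signal was scaled between DMSO/no-enzyme wells and ADEP (5.8 microM final).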
TDP1 cell CPT = DT40-hTDP1 cell growth loss with CPT. chicken DT40 Tdp1-/-;hTDP1 cells + 20 nM CPT, ATP luminescence, 48 h. Potency, µM (top dose mostly 46.2 µM), for inactives: at the highest dose activity change, negative = growth inhibition, most hits filed as inhibitors. hit rate 12% among 420,000. AID 686979; note: potency is the fitted concentration of half-maximal effect; % is set by controls: 0 for no effect and ±100 for the full control effect; nearly all actives have a fitted effect of over 55% in size
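Chicken DT40 Tdp1-/- cells stably complemented with human TDP1 were seeded at 400 cells/well in medium containing 20 nM camptothecin, exposed to pin-transferred compounds, and grown at 37 °C for at least 48 hr. Viability was read as ATP luminescence.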
TDP1 cell noCPT = qHTS for Inhibitors of human tyrosyl-DNA phosphodiesterase 1 (TDP1): qHTS in cells in absence of CPT; DT40 Tdp1-/- hTDP1 cells, no CPT, ATP luminescence, 48 h; Potency, µM (top dose mostly 46.2 µM), for the others: top-dose activity change, negative = growth inhibition, actives largely listed as inhibitors; hit rate 15% among 420,000; AID 686978, 2013; note: potency is the fitted concentration of half-maximal effect; % is set by controls: 0 for no effect and ±100 for the full control effect; nearly all actives have a fitted effect of over 55% in size
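Cells were dispensed at 400 per well, compounds added by pin tool, plates incubated ≥48 hr at 37 °C, then CellTiter-Glo added for 30 min at room temperature before luminescence reading. Line: DT40 Tdp1-/- complemented with hTDP1; camptothecin omitted.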
Numbers without * were called inactive; ? = inconclusive; . = no result shown; [ ] = another dose, or the depositor's remark. A selection: hits, their analogues and other compounds. The true share with any hit is near 21%. Unless noted, calls come from the whole dose curve; as a rule, active = well fitted inhibition curve with a large enough effect; inconclusive = small, poorly fitted or top-dose-only effect; inactive = flat fitted curve, though single readings scatter.

SMILES	DRD3 antagonist	IL-1B inflam inh	D3 ag	ClpP mod	TDP1 cell CPT	TDP1 cell noCPT
O=c1c2ccccc2c2ccccc2c(=O)n1Cc1cccnc1	-108*	0	-9	-3%	-31%	-9%
CN(c1ncnc2c1c(-c1ccccc1)cn2-c1cccc(Cl)c1)C1CCCCC1	.	.	-11	-18%	-16%	-29%
CC(C(=O)N1CCN(c2ccc(Cl)cc2)CC1)c1ncc(C(F)(F)F)cc1Cl (configuration not stated)	20	?	-13	-2%	18µM*	23µM*
CCN1CCN(C(c2cccs2)C(C)NS(=O)(=O)c2ccc(Br)cc2)CC1 (configuration not stated)	-13	-4	-7	0%	?	26µM*
NC(c1csc(NC(=O)Nc2ccc(OC(F)(F)F)cc2)n1)C1CCCCC1 (configuration not stated)	1	-112*	-2	-4%	10µM*	9.2µM*
Nc1ccc2cccnc2c1	.	.	.	-7%	?	-29%
O=C(c1cccc(Oc2ccccc2)c1)N1CCN(c2ccccn2)CC1	0	-5	-4	.	3%	-28%
CCOc1cc(NC(=S)NCC2CCCO2)c(OCC)cc1NC(=O)c1ccccc1 (configuration not stated)	19	-21	1	-1%	-29%	-10%
Cc1cccc2sc(N3CCN(C(=O)c4cccs4)CC3)nc12	1	-78*	5	-2%	-15%	-28%
O=C(N/N=C/c1ccccn1)c1cccc(S(=O)(=O)N2CCCC2)c1	2	6	2	-3%	-11%	-24%
C=CCOc1ccc(C2C(C(=O)c3cccs3)=C(O)C(=O)N2c2nnc(C)s2)cc1 (configuration not stated)	-63*	-3	-13	0%	3%	-13%
COc1cccc(-c2sc3ccccc3c2-c2ccc(OCCN3CCCC3)cc2)c1	?	-23	-26	?	9.2µM*	8.2µM*
CCN(CC)c1ccc2cc(C=O)c(=O)oc2c1	-55*	-19	-5	-21%	29µM*	18µM*
Cc1c(C#N)c(N=CN(C)C)c(C(=O)c2ccccc2)n1-c1ccc(Br)cc1	4	0	-12	0%	18µM*	?
Clc1ccc(-c2nc3ccccc3n2OCc2ccccc2)cc1	9	11	4	4%	21µM*	21µM*
CC1CCN(S(=O)(=O)c2nnc(NC(=O)c3ccccc3Br)s2)CC1	-16	?	1	-7%	-26%	-12%
CC(O)CCCCn1c(=O)c2c(ncn2C)n(C)c1=O (configuration not stated)	.	.	-1	.	3%	-10%
CCCNC(=O)c1ccc(Cn2c(SCC(=O)NC(C)C)nc3ccccc3c2=O)cc1	.	.	5	-2%	-18%	-5%
Cc1cc(C=O)c(C)c2c1[nH]c1ccccc12	-19	-57*	-4	-7%	?	21µM*
CCc1ccc(-c2ccc3nnc(SCC(=O)Nc4cccc(C(C)=O)c4)n3n2)cc1	.	.	-8	-1%	-21%	?
COc1ccc(Cn2ccc3nc(C)c(C(=O)Nc4cc(C)cc(C)c4)cc3c2=O)cc1	.	.	12	10%	?	?
CCCCCN1C(C(=O)c2ccccc2)=C(NC(=O)c2ccccc2Cl)c2ccccc2S1(=O)=O	.	.	-23	1%	?	8.2µM*
CCN1CCN(C(=O)/C=C/c2ccc(C)o2)CC1	0	21	-3	-4%	11%	6%
COc1ccc(C(=O)COC(=O)[C@H](C)NS(=O)(=O)c2ccc(NC(C)=O)cc2)cc1OC	3	-93*	4	0%	-6%	-8%
COc1ccccc1C(=O)N1CCN(CCNC(=O)C(=O)Nc2ccc(Br)c(C)c2)CC1	14	-4	4	0%	?	10µM*
